Data reported in PubChem BioAssay AID1159580 (chemical genetic matrix, 2015).
The whole screen tested about 5,500 compounds, of which about 2,000 (36%) were called active. Another 18% or so got no clear call; they are omitted. Rule as the data show it: active = normalized growth mostly below about 0.91 (no sharp cut-off); inconclusive = no clear call, values can overlap the other calls; inactive = mostly above about 0.92. Some of the results follow.

Assay: chemical genetic growth profiling, strain panel (AID 1159580);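 also: tested at 20 µM; growth read once vehicle control cultures reached saturation at 30 °C; 1 = growth at the plate median or of vehicle wells; lower values mean less growth of the strain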
Conditions: growth OD

Measured: normalized growth

OC(Cn1cncn1)(Cn1cncn1)c1ccc(F)cc1F
active: S. cerevisiae deletion strains, locus YLR039C, strain RIC1, stronger effect = lower value 0.635 | S. cerevisiae deletion strains, locus YLR262C, strain YPT6 (second series), stronger effect = lower value 0.465 | S. cerevisiae deletion strains, locus YPL106C, strain sse1, stronger effect = lower value 0.341
inactive: S. cerevisiae deletion strains, locus YJL187C, strain SWE1, stronger effect = lower value 1 | S. cerevisiae deletion strains, locus YJR043C, strain POL32, stronger effect = lower value 0.988 | S. cerevisiae deletion strains, locus YJR075W, strain HOC1, stronger effect = lower value 1.01 | S. cerevisiae deletion strains, locus YKL009W, strain mrt4, stronger effect = lower value 0.994 | S. cerevisiae deletion strains, locus YKL068W, stronger effect = lower value 0.996 | S. cerevisiae deletion strains, locus YKL085W, strain MDH1 (second series), stronger effect = lower value 0.985 | S. cerevisiae deletion strains, locus YKL085W, strain MDH1, stronger effect = lower value 0.985 | S. cerevisiae deletion strains, locus YKL160W, strain elf1, stronger effect = lower value 0.992 | S. cerevisiae deletion strains, locus YKL190W, strain CNB1, stronger effect = lower value 0.997 | S. cerevisiae deletion strains, locus YKR001C, strain vps1, stronger effect = lower value 1.05 | S. cerevisiae deletion strains, locus YKR026C, strain gcn3, stronger effect = lower value 0.999 | S. cerevisiae deletion strains, locus YKR091W, strain srl3, stronger effect = lower value 1.01 | S. cerevisiae deletion strains, locus YLL001W, strain dnm1, stronger effect = lower value 1.01 | S. cerevisiae deletion strains, locus YLL026W, stronger effect = lower value 0.999 | S. cerevisiae deletion strains, locus YLL041C, strain sdh2, stronger effect = lower value 1.01 | S. cerevisiae deletion strains, locus YLR027C, strain aat2, stronger effect = lower value 1 | S. cerevisiae deletion strains, locus YLR058C, strain SHM2, stronger effect = lower value 1 | S. cerevisiae deletion strains, locus YLR102C, strain apc9, stronger effect = lower value 1 | S. cerevisiae deletion strains, locus YLR221C, strain rsa3, stronger effect = lower value 0.996 | S. cerevisiae deletion strains, locus YLR258W, strain gsy2, stronger effect = lower value 1 | S. cerevisiae deletion strains, locus YLR262C, strain YPT6, stronger effect = lower value 0.634 | S. cerevisiae deletion strains, locus YLR268W, strain sec22, stronger effect = lower value 0.969 | S. cerevisiae deletion strains, locus YLR320W, strain mms22, stronger effect = lower value 0.956 | S. cerevisiae deletion strains, locus YLR330W, strain CHS5, stronger effect = lower value 0.99 | S. cerevisiae deletion strains, locus YLR342W, strain FKS1 (second series), stronger effect = lower value 1 | S. cerevisiae deletion strains, locus YLR342W, strain FKS1, stronger effect = lower value 1.01 | S. cerevisiae deletion strains, locus YLR357W, strain rsc2, stronger effect = lower value 1.02 | S. cerevisiae deletion strains, locus YLR370C, strain arc18, stronger effect = lower value 1 | S. cerevisiae deletion strains, locus YLR371W, strain rom2, stronger effect = lower value 1 | S. cerevisiae deletion strains, locus YLR384C, strain iki3, stronger effect = lower value 1 | S. cerevisiae deletion strains, locus YLR418C, strain cdc73, stronger effect = lower value 1.01 | S. cerevisiae deletion strains, locus YML016C, strain PPZ1, stronger effect = lower value 0.998 | S. cerevisiae deletion strains, locus YML032C, strain rad52, stronger effect = lower value 0.995 | S. cerevisiae deletion strains, locus YML120C, strain ndi1, stronger effect = lower value 1 | S. cerevisiae deletion strains, locus YML124C, strain tub3, stronger effect = lower value 1 | S. cerevisiae deletion strains, locus YMR058W, strain fet3, stronger effect = lower value 0.987 | S. cerevisiae deletion strains, locus YMR078C, strain ctf18, stronger effect = lower value 0.992 | S. cerevisiae deletion strains, locus YMR125W, strain sto1, stronger effect = lower value 1.03 | S. cerevisiae deletion strains, locus YMR129W, stronger effect = lower value 1.01 | S. cerevisiae deletion strains, locus YMR205C, strain PFK2, stronger effect = lower value 0.988 | S. cerevisiae deletion strains, locus YMR223W, strain ubp8, stronger effect = lower value 0.98 | S. cerevisiae deletion strains, locus YMR231W, strain pep5, stronger effect = lower value 0.943 | S. cerevisiae deletion strains, locus YMR263W, strain SAP30, stronger effect = lower value 0.988 | S. cerevisiae deletion strains, locus YMR307W, strain GAS1, stronger effect = lower value 1.25 | S. cerevisiae deletion strains, locus YNL067W, strain RPL9B, stronger effect = lower value 1.03 | S. cerevisiae deletion strains, locus YNL071W, strain lat1, stronger effect = lower value 1 | S. cerevisiae deletion strains, locus YNL128W, strain TEP1, stronger effect = lower value 0.965 | S. cerevisiae deletion strains, locus YNL209W, strain ssb2, stronger effect = lower value 1.01 | S. cerevisiae deletion strains, locus YNL233W, strain BNI4, stronger effect = lower value 1.01 | S. cerevisiae deletion strains, locus YNL248C, strain rpa49, stronger effect = lower value 0.994 | S. cerevisiae deletion strains, locus YNL250W, strain rad50, stronger effect = lower value 0.976 | S. cerevisiae deletion strains, locus YNL271C, strain bni1, stronger effect = lower value 0.98 | S. cerevisiae deletion strains, locus YNL298W, strain CLA4, stronger effect = lower value 0.958 | S. cerevisiae deletion strains, locus YNL307C, strain MCK1, stronger effect = lower value 1.01 | S. cerevisiae deletion strains, locus YNL322C, strain KRE1 (second series), stronger effect = lower value 0.996 | S. cerevisiae deletion strains, locus YNR049C, strain mso1, stronger effect = lower value 1.01 | S. cerevisiae deletion strains, locus YNR052C, strain pop2, stronger effect = lower value 0.979 | S. cerevisiae deletion strains, locus YOL006C, strain TOP1, stronger effect = lower value 0.971 | S. cerevisiae deletion strains, locus YOL012C, strain htz1 1.07 | S. cerevisiae deletion strains, locus YOL147C, strain pex11, stronger effect = lower value 1.01 | S. cerevisiae deletion strains, locus YOR001W, strain rrp6, stronger effect = lower value 0.994 | S. cerevisiae deletion strains, locus YOR061W, strain CKA2, stronger effect = lower value 1 | S. cerevisiae deletion strains, locus YOR069W, strain VPS5, stronger effect = lower value 0.992 | S. cerevisiae deletion strains, locus YOR070C, strain gyp1, stronger effect = lower value 0.998 | S. cerevisiae deletion strains, locus YOR080W, strain dia2, stronger effect = lower value 0.987 | S. cerevisiae deletion strains, locus YOR083W, strain WHI5, stronger effect = lower value 0.997 | S. cerevisiae deletion strains, locus YOR106W, strain vam3, stronger effect = lower value 0.964 | S. cerevisiae deletion strains, locus YOR136W, strain idh2, stronger effect = lower value 0.979 | S. cerevisiae deletion strains, locus YOR144C, strain elg1, stronger effect = lower value 1 | S. cerevisiae deletion strains, locus YOR184W, strain ser1, stronger effect = lower value 0.964 | S. cerevisiae deletion strains, locus YOR265W, strain rbl2, stronger effect = lower value 1 | S. cerevisiae deletion strains, locus YOR270C, strain vph1, stronger effect = lower value 0.977 | S. cerevisiae deletion strains, locus YOR290C, strain snf2, stronger effect = lower value 1.01 | S. cerevisiae deletion strains, locus YOR316C, strain cot1, stronger effect = lower value 0.991 | S. cerevisiae deletion strains, locus YPL051W, strain arl3, stronger effect = lower value 0.995 | S. cerevisiae deletion strains, locus YPL078C, strain atp4, stronger effect = lower value 0.992 | S. cerevisiae deletion strains, locus YPL240C, strain hsp82, stronger effect = lower value 0.998 | S. cerevisiae deletion strains, locus YPL241C, strain CIN2, stronger effect = lower value 0.997 | S. cerevisiae deletion strains, locus YPR119W, strain clb2, stronger effect = lower value 0.988 | S. cerevisiae deletion strains, locus YPR141C, strain kar3, stronger effect = lower value 0.989 | S. cerevisiae deletion strains, locus YPR163C, strain tif3, stronger effect = lower value 0.995 | S. cerevisiae deletion strains, locus YPR167C, strain met16, stronger effect = lower value 0.98 | S. cerevisiae deletion strains, strain wtn01, stronger effect = lower value 0.981 | S. cerevisiae strains, strain wild type, stronger effect = lower value 1
